USP17 block: inhibitors of human USP17 deubiquitinase; A8MUK1; AID 1645855; purified USP17, Ub-rhodamine cleavage fluorescence, 3 h; actives 6.5% (n = 47,000); inhibition, % at 50 µM
USP8 inh: human USP8 deubiquitinase inhibition; actives 4.2% (n = 47,000); purified USP8, Ub-rhodamine cleavage fluorescence, 30 min; inhibition, % at 20 µM; AID 1645853; P40818
USP30 block: human USP30 deubiquitinase inhibition. actives 5.3% (n = 47,000). inhibition, % at 25 µM. purified USP30, Ub-rhodamine cleavage fluorescence. Q70CQ3
Target sequence (Q70CQ3 whole entry, looked up): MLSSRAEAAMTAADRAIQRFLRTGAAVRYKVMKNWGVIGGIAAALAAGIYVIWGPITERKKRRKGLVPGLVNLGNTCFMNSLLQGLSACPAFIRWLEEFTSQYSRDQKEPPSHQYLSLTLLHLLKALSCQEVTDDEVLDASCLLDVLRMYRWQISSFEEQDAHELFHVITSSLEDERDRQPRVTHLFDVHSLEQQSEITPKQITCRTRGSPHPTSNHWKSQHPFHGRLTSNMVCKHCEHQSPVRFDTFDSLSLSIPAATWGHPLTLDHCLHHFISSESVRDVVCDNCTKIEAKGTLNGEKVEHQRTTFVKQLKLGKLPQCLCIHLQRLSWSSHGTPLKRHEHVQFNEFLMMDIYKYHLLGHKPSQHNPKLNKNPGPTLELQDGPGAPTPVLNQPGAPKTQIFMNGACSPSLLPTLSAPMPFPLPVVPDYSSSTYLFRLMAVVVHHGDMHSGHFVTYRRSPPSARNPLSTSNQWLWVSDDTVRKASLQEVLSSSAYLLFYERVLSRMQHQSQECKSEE
Each line names hits and unclear results; the compound was inactive in the other large screens. Shown are actives, neighbours in structure and some others; about 12% of the full set was active somewhere. No stated cut-off is given here; in the data, active means inhibition above about 30%; inactive means the rest.

CCn1c(C(=O)O)c(CNCCCc2ccccc2)c2ccc(C)cc21	none
O=C(NCCc1c[nH]c2ccccc12)c1cc2sccc2n1Cc1ccccc1	USP17 block 44
Cc1cnc(NC(=O)c2ccc(N3CCCC3=O)cc2)s1	none (no result: USP17 block)
O=C(CN1CCC(c2nc(-c3cccc(F)c3)no2)CC1)Nc1ccccc1	none
CC(C)(C)c1nc2ccc(NC(=O)c3nccnc3N)cc2[nH]1	none
O=C(CC1C(=O)Nc2nc3ccccc3n21)Nc1cccc2ccccc12 (stereo unspecified)	USP8 inh 55, USP30 block 46
COc1ccccc1CNC(=O)Cn1cnc2c(-c3ccccc3)csc2c1=O	USP8 inh 69.7, USP30 block 32.8
Cn1c(=O)c2c(C(=O)Nc3cccc(Cl)c3)cc(=O)n(C)c2n(C)c1=O	none
CN(Cc1nc(-c2ccc(N3CCOCC3)nc2)no1)C1CCCCC1	none
O=C(Nc1ccc(CN2CCOCC2)cc1)NC12CC3CC(CC(C3)C1)C2	none
COCCn1ccc2nc(C)c(C(=O)NCc3ccccc3OC)cc2c1=O	none
CCn1c(=O)c(=O)[nH]c2cc(C(=O)Nc3cccc(-c4csc(C)n4)c3)ccc21	USP17 block 58
Cn1c2ccccc2c(=O)c2c(=O)n(C3CCCCC3)c(-c3ccccc3F)nc21	none
O=C(O)c1cccc(S(=O)(=O)NC2CCCc3ccccc32)c1 (stereo unspecified)	none
O=C(Nc1ccccc1Cl)c1csc(Cc2c(Cl)cccc2Cl)n1	USP17 block 37, USP30 block 48
O=C1CC(C(=O)Nc2ccc(Cl)cc2Cl)n2ncc(-c3ccccc3)c2N1 (stereo unspecified)	none
Cc1cc(=O)oc2cc(OCC(=O)NCc3ccccn3)ccc12	none
CN1CC(=O)N(C2CCNCC2)Cc2c(NCc3ccccc3F)ncnc21	none
O=C(O)CSc1nccn1-c1ccccc1	none
O=C(CSc1cn(Cc2ccccc2)c2ccccc12)Nc1ccc2c(c1)OCCO2	USP30 block 48 (no result: USP17 block)
CCN(CC)CCOC(=O)c1ccc(NC(=O)c2cc3ccccc3oc2=O)cc1	none
O=S(=O)(NCc1ccc2[nH]c3c(c2c1)CCCC3)c1ccccc1	USP8 inh 34
COc1ccccc1CNC(=O)C1CCCN(c2nc3ccsc3c(=O)s2)C1 (stereo unspecified)	USP17 block 57
COc1ccc(NC(=O)Cn2cnc3scc(-c4ccc(OC)cc4)c3c2=O)cc1	USP17 block 44.7
Cc1ccc(NC(=O)c2cc(S(=O)(=O)N(C)C)ccc2N2CCCC2)c(Cl)c1	none
Cc1nc2cc(-c3nccn3C)nn2c(N2CCC(O)(c3ccccc3F)CC2)c1C	USP17 block 34
CCC(=O)Nc1nc2cc(NC(=O)Nc3cccc(C)c3)ccc2s1	USP30 block 38
Cc1ccc(-c2cc(C3CCN(C(=O)c4ccoc4)CC3)[nH]n2)cc1	none
COC(=O)C1=CO[C@H](O[C@@H]2O[C@H](CO)[C@@H](O)[C@H](O)[C@H]2O)[C@H]2[C@]1(O)[C@H](O)C[C@]2(C)O	none
O=C(c1cccs1)N1CCN(c2ccc(Nc3ccncc3)nn2)CC1	none (no result: USP17 block)
Cc1ccccc1NC(=O)c1nc(-c2cn(Cc3ccc(F)cc3)nn2)no1	USP17 block 78, USP8 inh 95
COc1ccccc1-c1nc(-c2cn(-c3ccc(C)cc3)nn2)no1	USP17 block 62
CC(C)=CCC[C@](C)(O)[C@H]1CC[C@]2(C)[C@@H]1CC[C@@H]1[C@@]3(C)CCC(=O)C(C)(C)[C@@H]3CC[C@]12C	none
Cc1cnn(CC(=O)N2CCC[C@@H]3NC(=O)c4ccccc4OCC/C=C/C[C@@H]32)c1	none
COc1ccc(OCc2nc3c4c5c(sc4[nH]c(=O)n3n2)CCCC5)cc1	none (no result: USP17 block)
CC(C)C(NC(=O)c1cc(=O)[nH]c2ccccc12)c1nc2ccccc2[nH]1 (stereo unspecified)	none
CC1CCCN(C(=O)C2CCC3(CC2)CNC(=O)c2cc(Cl)ccc2O3)C1 (stereo unspecified)	none
Cc1ccn2cc(CCNS(=O)(=O)c3cc([N+](=O)[O-])ccc3C)nc2c1	none (no result: USP17 block)
O=C(CCCCCn1c(=O)[nH]c2ccsc2c1=O)N1CCN(c2ccccc2)CC1	none
C/C=C/c1ccc(O[C@@H](C)[C@@H](O)c2ccc(O)c(OC)c2)c(OC)c1	none
COc1ccccc1-c1cc2c(=O)n(Cc3nc(-c4cccc(Cl)c4)no3)ccn2n1	none
CCCC(=O)c1c[nH]c(C(=O)NCc2cccnc2)c1	none (no result: USP30 block)
CS(=O)(=O)Nc1ccc2c(c1)nc1n2CCN(C2CCCC2)C1	none
CCCCN(CC)c1ncnc2c1sc1nc(-c3ccccc3)c3c(c12)CC(C)(C)OC3	none
O=C(Nc1ccc2c(c1)OCO2)C1CC(=O)N(CCc2ccccc2)C1 (stereo unspecified)	USP17 block 43.7, USP8 inh 55.8
O=C(COc1ccc(F)cc1Br)N1CCSc2ccccc21	none
